L3MBTL1 inh-1 – qHTS Assay for the Inhibitors of L3MBTL1; Lethal(3)malignant brain tumor-like protein 1 (Homo sapiens), Q9Y468; AlphaScreen L3MBTL1–H3K9me1 peptide binding; AID 485360, 2010; Potency, µM (highest dose often 57.1 µM), for inactives: at the top dose activity, negative = inhibition, hits mostly inhibitors; 0.66% of 230,000 active; also: potency is read from the fitted curve at half-maximal effect; % is scaled to controls: 0 for no effect and ±100 for the full control effect; nearly all actives have a fitted effect of over 60% in size
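L3MBTL1 50 nM + b-AHA-H3(1-15)K9me1 75 nM, 30 min RT; compound added, 30 min RT; streptavidin donor/Ni-chelate acceptor beads 10 ug/mL each final, 30 min RT dark; AlphaScreen read.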
Six1-Eya2 blk – qHTS Assay for Inhibitors of the Six1/Eya2 Interaction | activity change, % (no concentration beside the values) | AlphaScreen GST-Six1/His-Eya2 binding, biochemical; stronger effect = lower value | 0.56% of 360,000 active | Homeobox protein SIX1 (Homo sapiens) + Protein phosphatase EYA2 (Homo sapiens), …; in the data active = activity change below about -65%; inconclusive = mostly about -30% to -63%; also: % is scaled to controls: 0 for no effect and ±100 for the full control effect
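AlphaScreen luminescence read after one hour at 37 °C in darkness. Pin-transferred compounds met GST-Six1 and His-Eya2 protein (5X stock 250 nM/500 nM) plus glutathione donor and Ni-chelate acceptor beads (5X, 50 ug/mL).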
MBNL1-CUG inh – qHTS Assay for Inhibitors of MBNL1-poly(CUG) RNA binding | Potency, µM (highest dose often 57.5 µM), inactives show at the top dose activity change, negative = inhibition, hits mostly inhibitors | 0.036% of 280,000 active | Muscleblind-like protein 1 (Homo sapiens), Q9NR56 | AID 2675, 2010 | TR-FRET MBNL1-His/biotin-(CUG)12 binding, 665/545 ratio; active = well fitted inhibition curve with a large enough effect in the signal ratio, with a control signal flat, not every such curve was filed as active; inconclusive = small, poorly fitted or top-dose-only effect, or effect the other way, or a change in a side signal; inactive = no such curve, though single readings can be large or run the other way; the % refers to the signal ratio; also: potency is read from the fitted curve at half-maximal effect; % is scaled to controls: 0 for no effect and ±100 for the full control effect
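Compounds (final 92 nM to 58 uM) are added to His-tagged MBNL1 and biotin-(CUG)12, then terbium anti-His antibody and streptavidin-XL665 (5 nM final). After 60 min at room temperature, the 665/545 nm ratio is read.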
Eya2 inh – qHTS Assay for Inhibitors of the Phosphatase Activity of Eya2 | recombinant Eya2, OMFP fluorescence dephosphorylation (OMFP is methylfluorescein phosphate) | Potency, µM (top dose mostly 76.9 µM), inactives show top-dose activity, negative = inhibition, hits mostly inhibitors | 0.006% of 330,000 active | AID 488837, 2010; also: potency is read from the fitted curve at half-maximal effect; % is scaled to controls: 0 for no effect and ±100 for the full control effect
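Eya2 (0.2 uM) preincubated 10 min at ambient with compound, then OMFP substrate added at 50 uM; 10 min reaction in 50 mM HEPES pH 7.5, 50 mM NaCl, 5 uM MgCl2, 0.05% BSA, 1 mM DTT. Fluorescence read at Ex 485/Em 525 nm.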
CBFb RUNX1 block – qHTS Assay for Compounds Blocking the Interaction Between CBF-beta and RUNX1 for the Treatment of Acute Myeloid Leukemia. Runt-related transcription factor 1 (Homo sapiens) + Core-binding factor subunit beta …. 230,000 tested, under 10 active. Potency, µM (highest dose often 59.8 µM), without a hit: top-dose activity, negative = inhibition, actives largely listed as inhibitors. AlphaScreen CBFb-His/RUNX1-biotin binding, biochemical; also: % of control where 0% means no effect
Target sequence (Q01196 whole entry, looked up): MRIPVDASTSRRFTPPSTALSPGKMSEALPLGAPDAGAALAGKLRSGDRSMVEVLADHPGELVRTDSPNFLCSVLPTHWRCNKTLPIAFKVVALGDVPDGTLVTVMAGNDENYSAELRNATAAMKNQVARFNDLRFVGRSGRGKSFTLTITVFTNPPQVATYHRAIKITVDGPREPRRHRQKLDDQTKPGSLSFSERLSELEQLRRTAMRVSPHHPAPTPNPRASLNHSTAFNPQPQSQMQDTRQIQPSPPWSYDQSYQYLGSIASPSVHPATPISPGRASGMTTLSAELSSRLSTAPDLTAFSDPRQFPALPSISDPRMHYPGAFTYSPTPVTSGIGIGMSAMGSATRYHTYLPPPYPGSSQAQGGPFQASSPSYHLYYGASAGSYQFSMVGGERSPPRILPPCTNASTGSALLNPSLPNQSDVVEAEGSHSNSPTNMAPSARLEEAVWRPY
Target sequence (Q13951 whole entry, looked up): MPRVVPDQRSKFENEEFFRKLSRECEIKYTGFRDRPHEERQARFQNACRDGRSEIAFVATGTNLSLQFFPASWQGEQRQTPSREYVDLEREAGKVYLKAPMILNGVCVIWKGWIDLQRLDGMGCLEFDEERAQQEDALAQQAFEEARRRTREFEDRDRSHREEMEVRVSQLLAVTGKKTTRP
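AlphaScreen binding: CBFb-His and RUNX1-biotin (30 nM each) preincubated 20 min, compound added for 15 min, then nickel and streptavidin beads for 90 min, all at room temperature. Disruption of the interaction by any mechanism counts as activity.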
CtBP-E1A blk – qHTS Assay for Inhibitors of the CtBP/E1A Interaction | 0.49% of 340,000 active | AlphaScreen GST-E1A/His-CtBP binding, 1536-well; stronger effect = lower value | activity change, % (no concentration beside the values) | CtBP / adenovirus E1A interaction (AlphaScreen); in the data active = activity change below about -65%; inconclusive = mostly about -30% to -63%; also: % is scaled to controls: 0 for no effect and ±100 for the full control effect
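Steps: dispense buffer (Tris pH 8.0, NaCl 300 mM, TCEP 1 mM, BSA, Tween 20); add 5X protein mix (GST-E1A, His-CtBP, 125 nM each); pin 23 nL compound; 2 h at 37 °C, dark; add 5X beads (50 ug/mL); 1 h; read.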
L3MBTL1 inh-2 – qHTS Assay for the Inhibitors of L3MBTL1: Hit Validation | shares compounds with L3MBTL1 inh-1 | L3MBTL1 methyl-lysine binding inhibition, biochemical qHTS | Potency, µM, actives largely listed as inhibitors | 91% of 500 active | AID 540279, 2011; also: potency is read from the fitted curve at half-maximal effect; nearly all actives have a fitted effect of over 70% in size
AlphaScreen ctr2 – qHTS Assay for the Inhibitors of L3MBTL1: Hit Validationin AlphaScreen Counterscreen; Potency, µM (top dose mostly 57.1 µM), for the others: at the highest dose activity change, negative = inhibition, usual class: inhibitors; 500 tested, under 10 active; AlphaScreen counterscreen, signal inhibition; shares compounds with L3MBTL1 inh-1; also: potency is read from the fitted curve at half-maximal effect; 0% is about no effect
The depositor's hits bear a star; ? = inconclusive; nt = not tested or not shown; [ ] = another dose, or the depositor's remark. A selection: hits, their analogues and other compounds. The true share with any hit is near 0.89%. Unless noted, calls follow the shape of the dose curve; as a rule, active = well fitted curve in the direction sought with a large enough effect; inconclusive = small, poorly fitted or top-dose-only effect, or another doubt; inactive = no such curve, though single readings can be large; an effect the other way counts as inactive or inconclusive.

SMILES | L3MBTL1 inh-1 | Six1-Eya2 blk | MBNL1-CUG inh | Eya2 inh | CBFb RUNX1 block | CtBP-E1A blk | L3MBTL1 inh-2 | AlphaScreen ctr2
O=c1c2c3c(sc2[nH]c(=S)n1Cc1ccco1)CCC3 | 25µM* | -7 | 35% | -6% | ? | -10 | 11* | 28%
O=C(Nc1ccc(F)cc1)Nc1cccc(Br)c1 | nt | 5 | nt | nt | nt | nt | nt | nt
CCCn1c2ccccc2c2nnc(SCc3[nH]c(=O)[nH]c3C(=O)CCCCC(=O)OCC)nc21 | ? | -20 | ? | 5% | 5% | -11 | nt | nt
COC(=O)c1ccccc1NC(=O)CSc1nc(N)cc(=O)[nH]1 | 25µM* | -24 | -13% | -19% | ? | 0 | 11* | ?
COc1cc(/C=C(\C#N)c2ccccn2)cc(OC)c1O | nt | -5 | 8% | 20% | 10% | -9 | nt | nt
CC1=NOC(=O)/C1=C\c1ccc(-c2ccc(Br)cc2C(=O)O)o1 | 22µM* | -13 | ? | 9% | 13% | 0 | 27* | 2%
O=C1CC(c2ccco2)CC(O)=C1C=Nc1cc(Cl)ccc1Cl (stereo not drawn) | 35µM* | -11 | nt | 3% | nt | -5 | 24* | -1%
O=C(C1CCN(S(=O)(=O)c2ccccc2)CC1)N1CCC1 | 2% | 0 | nt | 6% | nt | 5 | nt | nt
O=C(NCCS(=O)(=O)N1CCN(c2ccccc2F)CC1)c1cccs1 | 6% | 2 | nt | 3% | nt | -1 | nt | nt
Cc1nn(CCc2nc(-c3ccco3)cs2)c2[nH]c(=O)cc(C(F)(F)F)c12 | 35µM* | -29 | 28% | 2%[15.4 µM] | -29% | -4 | 21* | 3%
O=C1OC(c2cccs2)=N/C1=C/c1ccc(-c2cccc(C(=O)O)c2)o1 | 0.56µM* | -20 | ? | 13% | ? | -3 | 3.4* | -6%
O=C(Nc1nc(-c2ccco2)c(-c2ccco2)s1)c1cnccn1 | 3.5µM* | ? | nt | -2% | nt | -11 | 2.7* | 79%
O=C(O)C1C2C=CC(O2)C1C(=O)NCCC1=CCCCC1 (stereo not drawn) | 18µM* | -2 | -18% | 8% | 3% | -1 | 3.8* | 2%
CCOC(=O)N1CCN(Cc2ccccc2Cl)CC1 | nt | 8 | -8% | nt | 5% | 6 | nt | nt
CCN1C(=NCCN2CCOCC2)N[C@@H](CCc2ccccc2)C(C(=O)OC)=C1C | nt | nt | 4% | 7% | nt | nt | nt | nt
O=C1NC(=O)/C(=C\c2ccc(OCc3cccc([N+](=O)[O-])c3)cc2)N1 | nt | 0 | ? | -10% | 29% | -5 | nt | nt
CCOC(=O)CNS(=O)(=O)c1cc(-c2nn(C)c(=O)c3ccccc23)ccc1C | 28µM* | -1 | -9% | -6% | -14% | 0 | ? | ?
CCOc1ccc(OCc2ccc(C(=O)O)o2)cc1 | 32µM* | 0 | -9% | -15% | 0% | 14 | 11* | 1%
CC(NC(=O)C(=O)N1CCCCC1)C(c1cccs1)N1CCN(C)CC1 (stereo not drawn) | nt | 2 | -6% | -1% | nt | -12 | nt | nt
Cc1cc(C)n(-c2ccc([N+](=O)[O-])cc2-c2nn[nH]n2)n1 | nt | 2 | ? | 6% | 17% | 17 | nt | nt
O=c1cc[nH]c(=S)[nH]1 | nt | nt | nt | nt | 2% | nt | nt | nt
COc1ccc(Cc2nc3ccc(C(=O)NC(C)Cc4ncccc4C)cc3o2)cc1OC (stereo not drawn) | nt | -5 | ? | 1% | nt | 6 | nt | nt
O=C(N/N=C(\c1ccccc1)c1cccnc1)c1ccc(O)cc1 | nt | -7 | 5% | -2% | nt | -23 | nt | nt
COc1cc(OC)c2c(-c3ccccc3)cc(=O)oc2c1C(CCN1CCN(c2ccccc2)CC1)c1ccc(N(C)C)cc1 (stereo not drawn) | nt | ? | 2% | -2% | nt | ? | nt | nt
CC(C)S(=O)(=O)C1=NSC2=NC(=O)/C(=C\c3ccc(-c4cccc(C(=O)O)c4)o3)C(=N)N21 | 13µM* | ? | ? | 6% | -2% | nt | 3.8* | -19%
SMILES | L3MBTL1 inh-1 | Six1-Eya2 blk | MBNL1-CUG inh | Eya2 inh | CBFb RUNX1 block | CtBP-E1A blk | L3MBTL1 inh-2 | AlphaScreen ctr2
O=c1cc(C(F)(F)F)nc(-n2[nH]c3c(c2=O)CCCC3)[nH]1 | 8.9µM* | -85* | -2% | ? | 0% | -88* | ? | 46%
Cc1cccc(NCc2ccc(O)c3ncccc23)c1C | 25µM* | -74* | 16% | 13% | nt | -89* | 9.5* | 6%
O=C(CSc1nc(=O)n2cc(Cl)ccc2n1)Nc1cccc2ccccc12 | 25µM* | -22 | nt | 7% | nt | -1 | ? | 9%
COc1cc(OC)cc(C(=O)Nc2ccc3nc4n(c(=O)c3c2)CCCCC4)c1 | nt | -12 | -6% | -2% | nt | -23 | nt | nt
CC1=C(C(=O)OCCOc2ccccc2)C(c2ccsc2)NC(=O)N1C (stereo not drawn) | nt | -3 | 10% | 4% | 0% | 5 | nt | nt
CCOc1cccc(C(=O)Nc2ccccc2C(=O)N2CCN(C)CC2)c1 | nt | 12 | 2% | -12% | nt | 0 | nt | nt
Cn1c(N)c(C(=O)COC(=O)c2cc(-c3ccco3)nc3ccccc23)c(=O)n(Cc2ccccc2)c1=O | 32µM* | nt | 15% | -1% | ? | nt | 3.8* | 11%
O=C(Oc1c(CN2CCOCC2)cc(Cl)c2cccnc12)c1ccccc1Br | 32µM* | -94* | nt | -13% | nt | -69* | 24* | 2%
Cc1nc2ccccc2c(=O)n1/N=C/c1c(O)ccc2oc3c(c12)CCCC3 | nt | -11 | 0% | -19% | -2% | 3 | nt | nt
Cc1cc(C)n2c(SC/C(O)=C(\C#N)c3nc4ccccc4[nH]3)nnc2n1 | 16µM* | -16 | 16% | 8% | ? | ? | 6* | -20%
O=C(Nn1cc(C(=O)Nc2ccccc2F)c2ccccc2c1=O)c1cnccn1 | 40µM* | -78* | 2% | 16% | -26% | ? | ? | 36%
Nc1cc2c(cc1[N+](=O)[O-])OCO2 | 32µM* | -12 | ? | -16% | ? | -7 | 8.4* | 10%

Bioassay records (PubChem BioAssay)
